# From ChEMBL document CHEMBL1961873, “Compounds: GSK PKIS; Assays: Nanosyn kinase panel” (2012)
# What was measured:
# [1] = biological target: Sphingosine kinase 1 (Homo sapiens) (UniProt Q9NYA1); settings: at 1 µM;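 note: mean SPHK1 inhibition value reported from the GSK PKIS kinase panel screen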
# [2] = biological target: T1, Sphingosine kinase 2 (Homo sapiens) (UniProt Q9NRA0); settings: at 0.1 µM
# T1 sequence (whole entry): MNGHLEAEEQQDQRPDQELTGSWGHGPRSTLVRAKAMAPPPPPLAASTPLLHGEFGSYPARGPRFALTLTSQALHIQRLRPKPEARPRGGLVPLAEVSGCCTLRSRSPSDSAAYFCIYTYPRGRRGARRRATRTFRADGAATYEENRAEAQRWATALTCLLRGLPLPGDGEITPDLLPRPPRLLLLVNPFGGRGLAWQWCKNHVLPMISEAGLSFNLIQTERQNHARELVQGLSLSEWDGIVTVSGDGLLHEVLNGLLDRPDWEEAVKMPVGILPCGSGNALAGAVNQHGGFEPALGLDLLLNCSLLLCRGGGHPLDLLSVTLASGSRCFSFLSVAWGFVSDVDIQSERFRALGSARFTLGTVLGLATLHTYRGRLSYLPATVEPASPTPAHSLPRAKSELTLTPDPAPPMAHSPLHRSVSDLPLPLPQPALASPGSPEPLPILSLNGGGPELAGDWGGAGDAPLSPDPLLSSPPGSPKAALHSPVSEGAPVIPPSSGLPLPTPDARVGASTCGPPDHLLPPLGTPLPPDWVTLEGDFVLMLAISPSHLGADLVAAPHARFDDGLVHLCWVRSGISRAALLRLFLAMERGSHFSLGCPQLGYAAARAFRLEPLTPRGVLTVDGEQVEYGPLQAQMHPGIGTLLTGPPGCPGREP
# [3] = biological target: T1, Sphingosine kinase 2 (Homo sapiens); settings: at 1 µM
# [4] = biological target: Casein kinase II subunit alpha (Homo sapiens) (UniProt P68400); settings: at 0.1 µM
# [5] = biological target: Casein kinase II subunit alpha (Homo sapiens) (UniProt P68400); settings: at 1 µM
# [6] = biological target: T2, Inhibitor of nuclear factor kappa-B kinase subunit alpha (Homo sapiens) (UniProt O15111); settings: at 0.1 µM
# T2 sequence (whole entry): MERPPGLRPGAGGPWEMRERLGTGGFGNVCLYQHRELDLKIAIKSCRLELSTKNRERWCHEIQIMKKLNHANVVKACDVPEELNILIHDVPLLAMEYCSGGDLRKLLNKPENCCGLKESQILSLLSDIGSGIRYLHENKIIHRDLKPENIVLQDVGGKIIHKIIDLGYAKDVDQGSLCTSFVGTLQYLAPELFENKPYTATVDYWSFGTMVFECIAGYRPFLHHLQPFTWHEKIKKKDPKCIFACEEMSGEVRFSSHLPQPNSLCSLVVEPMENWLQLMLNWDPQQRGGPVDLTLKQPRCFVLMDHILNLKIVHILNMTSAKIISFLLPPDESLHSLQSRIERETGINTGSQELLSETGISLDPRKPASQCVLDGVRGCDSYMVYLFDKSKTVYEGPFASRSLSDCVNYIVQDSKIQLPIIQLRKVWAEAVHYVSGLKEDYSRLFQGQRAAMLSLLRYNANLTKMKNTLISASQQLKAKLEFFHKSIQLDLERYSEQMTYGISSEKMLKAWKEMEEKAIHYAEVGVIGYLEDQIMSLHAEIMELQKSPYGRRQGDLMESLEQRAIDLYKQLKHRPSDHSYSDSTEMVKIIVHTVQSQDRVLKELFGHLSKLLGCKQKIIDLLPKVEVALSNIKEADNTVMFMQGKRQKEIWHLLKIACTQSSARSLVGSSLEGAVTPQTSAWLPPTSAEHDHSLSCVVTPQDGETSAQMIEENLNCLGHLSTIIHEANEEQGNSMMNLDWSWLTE
# [7] = biological target: T2, Inhibitor of nuclear factor kappa-B kinase subunit alpha (Homo sapiens); settings: at 1 µM
# [8] = biological target: T3, Inhibitor of nuclear factor kappa-B kinase subunit beta (Homo sapiens) (UniProt O14920); settings: at 0.1 µM
# T3 sequence (whole entry): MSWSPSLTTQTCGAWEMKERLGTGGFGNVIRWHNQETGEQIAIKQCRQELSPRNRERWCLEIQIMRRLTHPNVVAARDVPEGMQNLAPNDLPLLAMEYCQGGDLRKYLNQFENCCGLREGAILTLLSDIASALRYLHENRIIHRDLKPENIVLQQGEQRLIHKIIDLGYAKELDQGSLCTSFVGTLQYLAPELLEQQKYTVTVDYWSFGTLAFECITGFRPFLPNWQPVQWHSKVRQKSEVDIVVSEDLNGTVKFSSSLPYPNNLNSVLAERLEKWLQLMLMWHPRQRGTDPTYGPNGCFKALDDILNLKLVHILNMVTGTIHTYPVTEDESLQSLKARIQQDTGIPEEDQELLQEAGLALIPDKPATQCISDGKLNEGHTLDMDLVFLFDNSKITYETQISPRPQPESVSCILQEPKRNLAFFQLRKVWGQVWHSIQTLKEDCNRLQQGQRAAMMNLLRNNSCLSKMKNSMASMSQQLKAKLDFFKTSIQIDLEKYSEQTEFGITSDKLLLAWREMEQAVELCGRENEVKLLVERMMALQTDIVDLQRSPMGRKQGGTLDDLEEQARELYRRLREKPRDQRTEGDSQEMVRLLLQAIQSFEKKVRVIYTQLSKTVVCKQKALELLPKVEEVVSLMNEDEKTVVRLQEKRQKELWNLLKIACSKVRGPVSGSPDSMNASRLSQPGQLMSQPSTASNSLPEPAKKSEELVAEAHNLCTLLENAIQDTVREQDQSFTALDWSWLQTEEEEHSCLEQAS
# [9] = biological target: T3, Inhibitor of nuclear factor kappa-B kinase subunit beta (Homo sapiens); settings: at 1 µM
# [10] = biological target: T4, Inhibitor of nuclear factor kappa-B kinase subunit epsilon (Homo sapiens) (UniProt Q14164); settings: at 0.1 µM
# T4 sequence (whole entry): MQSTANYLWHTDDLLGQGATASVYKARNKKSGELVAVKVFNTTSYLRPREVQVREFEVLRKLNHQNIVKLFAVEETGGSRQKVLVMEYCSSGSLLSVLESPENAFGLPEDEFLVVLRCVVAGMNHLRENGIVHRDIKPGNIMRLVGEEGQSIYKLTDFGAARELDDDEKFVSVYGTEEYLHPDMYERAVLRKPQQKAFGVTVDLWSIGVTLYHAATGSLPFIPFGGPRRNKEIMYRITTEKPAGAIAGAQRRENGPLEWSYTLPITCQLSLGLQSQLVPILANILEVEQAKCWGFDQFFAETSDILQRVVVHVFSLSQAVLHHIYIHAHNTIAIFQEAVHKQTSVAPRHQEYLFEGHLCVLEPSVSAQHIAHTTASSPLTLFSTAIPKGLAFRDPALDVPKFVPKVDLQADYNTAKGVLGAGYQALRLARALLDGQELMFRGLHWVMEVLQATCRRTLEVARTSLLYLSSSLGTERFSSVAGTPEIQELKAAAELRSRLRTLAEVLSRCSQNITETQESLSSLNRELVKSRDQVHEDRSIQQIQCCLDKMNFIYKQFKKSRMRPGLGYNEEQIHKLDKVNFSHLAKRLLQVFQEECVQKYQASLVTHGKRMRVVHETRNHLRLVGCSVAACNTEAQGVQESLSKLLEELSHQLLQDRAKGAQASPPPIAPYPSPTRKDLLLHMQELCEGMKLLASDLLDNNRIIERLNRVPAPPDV
# [11] = biological target: T4, Inhibitor of nuclear factor kappa-B kinase subunit epsilon (Homo sapiens); settings: at 1 µM
# [12] = biological target: T5, Serine/threonine-protein kinase Nek1 (Homo sapiens) (UniProt Q96PY6); settings: at 0.1 µM
# T5 sequence (whole entry): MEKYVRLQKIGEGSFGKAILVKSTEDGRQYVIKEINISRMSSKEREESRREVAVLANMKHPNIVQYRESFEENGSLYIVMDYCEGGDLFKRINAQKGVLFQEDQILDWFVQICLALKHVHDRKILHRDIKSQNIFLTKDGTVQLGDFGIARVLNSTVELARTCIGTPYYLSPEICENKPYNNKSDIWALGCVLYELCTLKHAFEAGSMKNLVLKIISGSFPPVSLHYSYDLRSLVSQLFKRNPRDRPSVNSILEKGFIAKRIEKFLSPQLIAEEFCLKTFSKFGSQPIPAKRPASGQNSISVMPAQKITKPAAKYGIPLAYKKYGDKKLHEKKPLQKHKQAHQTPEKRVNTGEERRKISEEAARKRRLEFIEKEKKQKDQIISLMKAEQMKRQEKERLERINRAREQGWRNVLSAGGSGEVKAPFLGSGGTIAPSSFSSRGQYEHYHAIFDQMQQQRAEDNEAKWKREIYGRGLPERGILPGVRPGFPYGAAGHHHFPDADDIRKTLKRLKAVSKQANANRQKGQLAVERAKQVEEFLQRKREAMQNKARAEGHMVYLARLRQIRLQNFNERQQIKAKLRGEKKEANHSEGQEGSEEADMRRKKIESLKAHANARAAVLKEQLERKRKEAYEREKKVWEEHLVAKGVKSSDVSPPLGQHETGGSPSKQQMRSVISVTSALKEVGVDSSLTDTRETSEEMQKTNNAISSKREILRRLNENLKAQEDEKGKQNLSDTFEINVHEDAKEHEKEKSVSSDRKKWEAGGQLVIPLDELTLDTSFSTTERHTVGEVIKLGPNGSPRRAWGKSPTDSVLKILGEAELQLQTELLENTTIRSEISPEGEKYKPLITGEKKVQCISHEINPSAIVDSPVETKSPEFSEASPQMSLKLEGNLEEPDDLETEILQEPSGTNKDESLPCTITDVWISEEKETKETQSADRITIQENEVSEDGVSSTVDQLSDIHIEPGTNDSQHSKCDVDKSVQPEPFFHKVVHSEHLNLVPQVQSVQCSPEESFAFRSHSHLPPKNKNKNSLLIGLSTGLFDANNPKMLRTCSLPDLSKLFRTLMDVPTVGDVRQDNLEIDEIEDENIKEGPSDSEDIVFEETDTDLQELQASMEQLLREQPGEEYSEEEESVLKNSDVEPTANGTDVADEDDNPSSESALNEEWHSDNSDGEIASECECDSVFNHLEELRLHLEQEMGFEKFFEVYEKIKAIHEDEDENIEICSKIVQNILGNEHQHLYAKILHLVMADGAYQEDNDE
# [13] = biological target: T5, Serine/threonine-protein kinase Nek1 (Homo sapiens); settings: at 1 µM
# [14] = biological target: T6, Serine/threonine-protein kinase Nek2 (Homo sapiens) (UniProt P51955); settings: at 0.1 µM
# T6 sequence (whole entry): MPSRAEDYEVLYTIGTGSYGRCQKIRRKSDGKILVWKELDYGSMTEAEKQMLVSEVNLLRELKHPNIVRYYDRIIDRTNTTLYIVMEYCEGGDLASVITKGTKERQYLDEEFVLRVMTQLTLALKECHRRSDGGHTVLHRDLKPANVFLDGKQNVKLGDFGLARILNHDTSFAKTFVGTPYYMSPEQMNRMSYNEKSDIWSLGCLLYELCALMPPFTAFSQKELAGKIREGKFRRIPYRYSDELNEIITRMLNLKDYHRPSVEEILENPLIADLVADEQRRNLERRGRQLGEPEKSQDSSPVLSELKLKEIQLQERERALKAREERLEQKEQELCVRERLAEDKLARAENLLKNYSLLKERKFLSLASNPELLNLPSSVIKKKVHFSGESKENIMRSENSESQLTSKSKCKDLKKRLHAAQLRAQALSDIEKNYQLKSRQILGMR
# [15] = biological target: T6, Serine/threonine-protein kinase Nek2 (Homo sapiens); settings: at 1 µM
# [16] = biological target: Serine/threonine-protein kinase Nek6 (Homo sapiens) (UniProt Q9HC98); settings: at 0.1 µM
# [17] = biological target: Serine/threonine-protein kinase Nek6 (Homo sapiens) (UniProt Q9HC98); settings: at 1 µM
# [18] = biological target: Serine/threonine-protein kinase Nek7 (Homo sapiens) (UniProt Q8TDX7); settings: at 0.1 µM
# [19] = biological target: Serine/threonine-protein kinase Nek7 (Homo sapiens) (UniProt Q8TDX7); settings: at 1 µM
# [20] = biological target: T7, Serine/threonine-protein kinase Nek9 (Homo sapiens) (UniProt Q8TD19); settings: at 0.1 µM;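 note: reported value is the mean percent inhibition of NEK9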
# T7 sequence (whole entry): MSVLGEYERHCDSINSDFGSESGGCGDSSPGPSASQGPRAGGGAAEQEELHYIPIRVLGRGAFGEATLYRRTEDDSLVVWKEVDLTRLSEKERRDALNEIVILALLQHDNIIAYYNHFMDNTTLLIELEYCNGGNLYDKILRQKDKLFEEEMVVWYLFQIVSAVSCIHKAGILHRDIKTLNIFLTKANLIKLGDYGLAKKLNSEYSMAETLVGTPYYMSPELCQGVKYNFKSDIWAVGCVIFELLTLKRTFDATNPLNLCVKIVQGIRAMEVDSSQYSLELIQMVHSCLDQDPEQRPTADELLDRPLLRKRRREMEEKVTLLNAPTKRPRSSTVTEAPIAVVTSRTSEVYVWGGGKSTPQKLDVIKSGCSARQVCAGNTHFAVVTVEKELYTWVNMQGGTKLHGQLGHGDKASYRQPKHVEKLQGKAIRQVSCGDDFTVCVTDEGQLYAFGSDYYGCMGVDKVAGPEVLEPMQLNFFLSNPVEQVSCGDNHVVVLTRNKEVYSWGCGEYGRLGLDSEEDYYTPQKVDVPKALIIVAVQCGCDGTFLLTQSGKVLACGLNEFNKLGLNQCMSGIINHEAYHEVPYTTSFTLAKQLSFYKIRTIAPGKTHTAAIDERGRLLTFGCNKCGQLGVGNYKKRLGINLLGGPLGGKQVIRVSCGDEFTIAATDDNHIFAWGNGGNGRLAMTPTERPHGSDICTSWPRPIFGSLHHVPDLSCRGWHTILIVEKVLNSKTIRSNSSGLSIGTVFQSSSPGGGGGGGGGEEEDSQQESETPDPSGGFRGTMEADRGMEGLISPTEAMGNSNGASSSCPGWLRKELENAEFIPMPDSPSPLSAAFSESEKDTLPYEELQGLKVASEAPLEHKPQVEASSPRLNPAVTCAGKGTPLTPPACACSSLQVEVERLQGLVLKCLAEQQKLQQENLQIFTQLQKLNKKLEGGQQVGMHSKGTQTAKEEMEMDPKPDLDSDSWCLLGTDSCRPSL
# Sequence of Serine/threonine-protein kinase Nek6 (Homo sapiens) (Q9HC98 whole entry): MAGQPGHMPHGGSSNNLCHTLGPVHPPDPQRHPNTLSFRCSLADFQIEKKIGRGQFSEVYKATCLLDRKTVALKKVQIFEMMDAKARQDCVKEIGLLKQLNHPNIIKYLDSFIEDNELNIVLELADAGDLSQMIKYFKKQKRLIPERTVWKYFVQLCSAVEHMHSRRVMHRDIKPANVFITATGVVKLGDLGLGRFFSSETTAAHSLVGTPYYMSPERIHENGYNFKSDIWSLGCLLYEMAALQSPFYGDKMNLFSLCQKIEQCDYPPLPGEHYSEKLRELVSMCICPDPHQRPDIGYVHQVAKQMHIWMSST
# Sequence of Serine/threonine-protein kinase Nek7 (Homo sapiens) (Q8TDX7 whole entry, looked up): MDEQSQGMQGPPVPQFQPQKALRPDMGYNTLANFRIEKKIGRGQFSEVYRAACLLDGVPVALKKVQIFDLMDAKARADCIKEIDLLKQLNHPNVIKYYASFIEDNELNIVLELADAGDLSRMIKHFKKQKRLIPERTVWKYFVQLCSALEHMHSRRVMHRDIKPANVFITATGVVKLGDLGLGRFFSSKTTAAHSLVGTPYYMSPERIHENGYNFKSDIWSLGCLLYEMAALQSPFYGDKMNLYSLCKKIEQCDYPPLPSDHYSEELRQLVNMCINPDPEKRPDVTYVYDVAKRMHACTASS
# Sequence of Casein kinase II subunit alpha (Homo sapiens) (P68400 whole entry, looked up): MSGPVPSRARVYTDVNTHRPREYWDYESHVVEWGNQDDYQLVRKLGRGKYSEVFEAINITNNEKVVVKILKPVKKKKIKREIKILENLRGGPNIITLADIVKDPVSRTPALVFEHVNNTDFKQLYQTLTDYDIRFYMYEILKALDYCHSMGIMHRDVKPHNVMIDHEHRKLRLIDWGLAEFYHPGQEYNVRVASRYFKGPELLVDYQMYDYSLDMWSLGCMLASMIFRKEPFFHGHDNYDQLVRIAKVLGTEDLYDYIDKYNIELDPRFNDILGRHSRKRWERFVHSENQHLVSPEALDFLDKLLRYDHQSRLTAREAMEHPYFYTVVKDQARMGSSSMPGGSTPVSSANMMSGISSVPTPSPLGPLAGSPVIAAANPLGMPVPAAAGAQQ
# Sequence of Sphingosine kinase 1 (Homo sapiens) (Q9NYA1 whole entry): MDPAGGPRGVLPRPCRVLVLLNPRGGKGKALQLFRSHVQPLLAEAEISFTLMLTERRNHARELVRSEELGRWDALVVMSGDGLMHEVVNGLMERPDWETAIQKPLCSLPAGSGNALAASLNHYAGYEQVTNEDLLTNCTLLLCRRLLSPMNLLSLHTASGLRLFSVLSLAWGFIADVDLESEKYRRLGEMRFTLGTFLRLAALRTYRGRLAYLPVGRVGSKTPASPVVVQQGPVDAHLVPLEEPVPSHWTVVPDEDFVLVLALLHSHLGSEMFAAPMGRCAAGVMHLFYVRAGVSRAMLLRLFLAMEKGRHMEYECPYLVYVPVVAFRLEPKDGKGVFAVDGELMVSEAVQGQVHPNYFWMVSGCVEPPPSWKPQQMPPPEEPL
smiles,measurement,setting,value
Nc1ncnc2occ(-c3ccc(NC(=O)Nc4cc(C(F)(F)F)cc(C(F)(F)F)c4)cc3)c12,inhibition,[1],-0.76%
same,inhibition,[2],1.12%
same,inhibition,[3],-0.25%
same,inhibition,[4],0.36%
same,inhibition,[5],-5.3%
same,inhibition,[6],-5.23%
same,inhibition,[7],-3.15%
same,inhibition,[8],-0.04%
same,inhibition,[9],1.07%
same,inhibition,[10],-2.4%
same,inhibition,[11],5.33%
same,inhibition,[12],1.24%
same,inhibition,[13],6.51%
same,inhibition,[14],3.72%
same,inhibition,[15],15.5%
same,inhibition,[16],-0.98%
same,inhibition,[17],0.99%
same,inhibition,[18],2.34%
same,inhibition,[19],0.46%
same,inhibition,[20],5.43%
